# Data taken from PubChem BioAssay (EPA / NIEHS).
# Records with an inconclusive call do not appear. Active and inactive are the calls of the source. The calls were made as follows: active = hit-call score of the fitted dose curve at least 0.9, where 1 is the maximum; inconclusive = response in the unintended direction; inactive = score below 0.9.
# Target: human Thyroid Receptor alpha (THRa1), THRA (gene 7067) (UniProt P10827)
# Assay: ATG_THRa1_TRANS: Attagene TRANS-FACTORIAL HepG2 Assay for human Thyroid Receptor alpha (THRa1) (AID 2283014)
# Method: ATG_TRANS is a cell-based, multiplexed-readout assay that uses HepG2, a human liver cell line, with measurements taken at 24 hours after chemical dosing in a 24-well plate.ATG_THRa1_TRANS is one of 30 assay component(s) measured or calculated from the ATG_TRANS assay. It is designed to make measurements of mRNA induction, a form of inducible reporter, as detected with fluorescence intensity signals by Reverse transcription polymerase chain reaction (RT-PCR) and Capillary electrophoresis technology.Data from the assay component ATG_THRa1_TRANS was analyzed into 1 assay endpoint. This assay endpoint, ATG_THRa1_TRANS, was analyzed in the positive analysis fitting direction relative to DMSO as the negative control and baseline of activity. Using a type of inducible reporter, measures of mRNA for gain-of-signal activity can be used to understand the reporter gene at the transcription factor-level as they relate to the gene THRA. Furthermore, this assay endpoint can be referred to as a primary readout, because this assay has produced multiple assay endpoints where this one serves a reporter gene function. To generalize the intended target to other relatable targets, this assay endpoint is annotated to the nuclear receptor intended target family, where the subfamily is non-steroidal.
# Human liver HepG2 cells are transiently transfected with multiple reporter transcription units (MRTUs) in 6-well plates using FuGene 6 reagent (Roche; 3 ml FuGene/1 mg DNA). The MRTU constructs are regulated by a cis-regulating element (promoter). […] A major difference between the CIS and TRANS system is that in CIS activities of endogenous TFs are measured, whereas the TRANS assay evaluates changes in activities of exogenous, chimeric NR-Gal4 proteins. […] At the end of 24 hour incubation, total RNA was isolated using TriZol reagent (Invitrogen). The isolated RNA is then reverse-transcribed using oligo(dT) primer and Mo-MLV reverse transcriptase (Invitrogen) with DNAse I (Ambion) treatment for 30 min. The one-tenth of the produced cDNA was amplified by PCR using Taq DNA polymerase (Invitrogen) and two reporter sequence-specific primers. The PCR products were fluorescently labeled by primer extension with 6-arboxyfluorescein (6-FAM) 5'-labeled reporter sequence-specific primer (2 min at 95 C, 20 s at 68 C and 10 min at 72 C) and these products were digested with 5U of HpaI (New England Biolabs) for 2h at 37 C. The fragments were purified using Qiaquick PCR columns (Qiagen), analyzed on an ABI 3130xL genetic analyzer (Applied Biosystems) with peak positions identified by using a set of X-rhodamine (ROX)-labeled MapMarker1000 molecular weight standards (BioVentures). The raw capillary electrophoresis data was processed using Attagraph software (Attagene).
# human Thyroid Receptor alpha (THRa1), THRA (gene 7067), sequence (P10827 whole entry, looked up): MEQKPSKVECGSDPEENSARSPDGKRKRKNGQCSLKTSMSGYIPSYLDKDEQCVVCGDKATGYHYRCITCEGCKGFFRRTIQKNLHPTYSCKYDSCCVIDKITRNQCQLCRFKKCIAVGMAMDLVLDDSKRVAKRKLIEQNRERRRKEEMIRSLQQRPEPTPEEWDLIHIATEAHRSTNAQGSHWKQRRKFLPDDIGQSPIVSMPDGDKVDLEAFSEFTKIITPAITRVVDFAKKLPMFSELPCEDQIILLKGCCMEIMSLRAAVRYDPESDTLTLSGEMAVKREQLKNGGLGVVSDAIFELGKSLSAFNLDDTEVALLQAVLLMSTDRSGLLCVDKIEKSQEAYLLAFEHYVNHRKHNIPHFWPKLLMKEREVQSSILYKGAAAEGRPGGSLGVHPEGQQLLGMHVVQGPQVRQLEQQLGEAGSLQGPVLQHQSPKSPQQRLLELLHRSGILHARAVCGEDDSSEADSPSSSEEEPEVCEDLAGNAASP
row,SMILES,outcome
1,CC(C)(C)C1CCC(O)CC1 (stereo not given),inactive
2,OCCCO,inactive
3,O=Cc1ccccc1O,inactive
4,C1CCCNCC1,inactive
5,O=C1OC2(c3ccc(O)cc3Oc3cc(O)ccc32)c2ccccc21,inactive
6,c1ccc(Cc2ccccc2)cc1,inactive
7,CCC(CC)CO,inactive
8,NC(N)=NC(N)=NCCc1ccccc1,inactive
9,Cc1ccccc1S,inactive
10,CC(=O)OCC=C(C)CCC=C(C)CCC=C(C)C,inactive
11,C=C(C)C(N)=O,inactive
12,Nc1ccc(O)c(N)c1,inactive
13,CC(C)CCOC(=O)CC(C)C,inactive
14,COc1cc(OC)c2ccc(=O)oc2c1,inactive
15,CCOC(=O)CC1(C)OCC(C)O1 (stereo not given),inactive
16,OC[C@H]1O[C@@H](O[C@H]2[C@H](O)[C@@H](O)[C@H](O)O[C@@H]2CO)[C@H](O)[C@@H](O)[C@H]1O,inactive
17,c1coc(CNc2ncnc3nc[nH]c23)c1,inactive
18,CC(=O)c1cccnc1,inactive
19,CC(=O)CC(C)(C)C1CCCCC1,inactive
20,CC/C=C\CCOC(=O)C(C)C,inactive

row,SMILES,outcome
1,CCCCOCCOCCO,inactive
2,CC(=O)C1=C(C)[C@@H]2C[C@@]3(C1)[C@H](C)CC[C@H]3C2(C)C,inactive
3,CC(=O)CCC=C(C)CCC=C(C)C,inactive
4,CC(C)N(c1ccccc1)C(C)C,inactive
5,CCCCCCCCCCCCCCCCCC(=O)OCCCCCCCCCCCCCC(C)C,inactive
6,CCC(=O)OC/C=C(\C)CCC=C(C)C,inactive
7,CCCCCc1cccc(=O)o1,inactive
8,O=C(O)c1ccc(C(=O)O)c(C(=O)O)c1,inactive
9,c1ccc(OCCOc2ccccc2)cc1,inactive
10,O=c1cc[nH]cc1,inactive
11,CCCCOCCOCCOCCO,inactive
12,CC(C)COC(=O)c1ccccc1O,inactive
13,CCCCCCCCSCc1cc(C)c(O)c(CSCCCCCCCC)c1,inactive
14,C=C1CC/C=C(\C)CC[C@@H]2[C@@H]1CC2(C)C,inactive
15,COc1ccccc1O,inactive
16,CC/C=C\C#N,inactive
17,C=C1CC[C@H]2O[C@]2(C)CC[C@@H]2[C@@H]1CC2(C)C,inactive
18,C/C=C(\C)C(=O)OC/C=C(\C)CCC=C(C)C,inactive
19,O=C(O)c1cc2ccccc2cc1O,inactive
20,CN(C)c1ccc(C=O)cc1,inactive
